Changes are numbered by the printed parent chain; changes in the protein carry UniProt numbers. The full ranking holds about 16,000 sequences; the median of “ka relative to ugcaugu” is about 0.096, and the highest 2% start at about 0.35. The sample holds the highest values, similar sequences and a random draw of the others, so the mix is not that of the screen.

B1: UACUGCC (DNA:RNA)
RNA: GGGAGACCGGAAUUCAGAUUGUCCUACUGCCUUAAAUCCCGUCGUAGCCACCA
DNA 1: CAATCTGAATTCCGGTCTCCC
DNA 2: TGGTGGCTACGACGGGATT
B2: CCGGCAC (DNA:RNA)
RNA: B1 RNA with U25C, A26C, C27G, U28G, G29C, C30A
DNA 1: CAATCTGAATTCCGGTCTCCC
DNA 2: TGGTGGCTACGACGGGATT
B3: CUGGUGA (DNA:RNA)
RNA: GGGAGACCGGAAUUCAGAUUGUCCCUGGUGAUUAAAUCCCGUCGUAGCCACCA
DNA 1: CAATCTGAATTCCGGTCTCCC
DNA 2: TGGTGGCTACGACGGGATT
B4: AGGAGUA (DNA:RNA)
RNA: B3 RNA with C25A, U26G, G28A, U29G, G30U
DNA 1: CAATCTGAATTCCGGTCTCCC
DNA 2: TGGTGGCTACGACGGGATT
B5: UAGUAGU (DNA:RNA)
RNA: B1 RNA with C27G, G29A, C30G, C31U
DNA 1: CAATCTGAATTCCGGTCTCCC
DNA 2: TGGTGGCTACGACGGGATT
B6: UCUCUCG (DNA:RNA)
RNA: B1 RNA with A26C, C27U, U28C, G29U, C31G
DNA 1: CAATCTGAATTCCGGTCTCCC
DNA 2: TGGTGGCTACGACGGGATT
B7: ACGUCAA (DNA:RNA)
RNA: B3 RNA with C25A, U26C, G28U, U29C, G30A
DNA 1: CAATCTGAATTCCGGTCTCCC
DNA 2: TGGTGGCTACGACGGGATT
B8: UUCCUAC (DNA:RNA)
RNA: B1 RNA with A26U, U28C, G29U, C30A
DNA 1: CAATCTGAATTCCGGTCTCCC
DNA 2: TGGTGGCTACGACGGGATT
B9: GAAAACG (DNA:RNA)
RNA: B1 RNA with U25G, C27A, U28A, G29A, C31G
DNA 1: CAATCTGAATTCCGGTCTCCC
DNA 2: TGGTGGCTACGACGGGATT
B10: GUCGGGC (DNA:RNA)
RNA: B3 RNA with C25G, G27C, U29G, A31C
DNA 1: CAATCTGAATTCCGGTCTCCC
DNA 2: TGGTGGCTACGACGGGATT
B11: AGGAGGC (DNA:RNA)
RNA: B3 RNA with C25A, U26G, G28A, U29G, A31C
DNA 1: CAATCTGAATTCCGGTCTCCC
DNA 2: TGGTGGCTACGACGGGATT
B12: CACCGGC (DNA:RNA)
RNA: B1 RNA with U25C, U28C, C30G
DNA 1: CAATCTGAATTCCGGTCTCCC
DNA 2: TGGTGGCTACGACGGGATT
B13: CCCCGGC (DNA:RNA)
RNA: B1 RNA with U25C, A26C, U28C, C30G
DNA 1: CAATCTGAATTCCGGTCTCCC
DNA 2: TGGTGGCTACGACGGGATT
B14: ACCAGGC (DNA:RNA)
RNA: B1 RNA with U25A, A26C, U28A, C30G
DNA 1: CAATCTGAATTCCGGTCTCCC
DNA 2: TGGTGGCTACGACGGGATT
B15: CGGCUUG (DNA:RNA)
RNA: B3 RNA with U26G, G28C, G30U, A31G
DNA 1: CAATCTGAATTCCGGTCTCCC
DNA 2: TGGTGGCTACGACGGGATT
B16: GGGCUUG (DNA:RNA)
RNA: B3 RNA with C25G, U26G, G28C, G30U, A31G
DNA 1: CAATCTGAATTCCGGTCTCCC
DNA 2: TGGTGGCTACGACGGGATT
B17: AGGCUUG (DNA:RNA)
RNA: B3 RNA with C25A, U26G, G28C, G30U, A31G
DNA 1: CAATCTGAATTCCGGTCTCCC
DNA 2: TGGTGGCTACGACGGGATT
B18: GUCCGGC (DNA:RNA)
RNA: B1 RNA with U25G, A26U, U28C, C30G
DNA 1: CAATCTGAATTCCGGTCTCCC
DNA 2: TGGTGGCTACGACGGGATT
B19: GGGGGGC (DNA:RNA)
RNA: B3 RNA with C25G, U26G, U29G, A31C
DNA 1: CAATCTGAATTCCGGTCTCCC
DNA 2: TGGTGGCTACGACGGGATT
B20: GUCGGCU (DNA:RNA)
RNA: B1 RNA with U25G, A26U, U28G, C31U
DNA 1: CAATCTGAATTCCGGTCTCCC
DNA 2: TGGTGGCTACGACGGGATT
B21: GGCUUGU (DNA:RNA)
RNA: B3 RNA with C25G, U26G, G27C, G28U, A31U
DNA 1: CAATCTGAATTCCGGTCTCCC
DNA 2: TGGTGGCTACGACGGGATT
B22: GUGGAAC (DNA:RNA)
RNA: B3 RNA with C25G, U29A, G30A, A31C
DNA 1: CAATCTGAATTCCGGTCTCCC
DNA 2: TGGTGGCTACGACGGGATT
B23: CAAUUGA (DNA:RNA)
RNA: B3 RNA with U26A, G27A, G28U
DNA 1: CAATCTGAATTCCGGTCTCCC
DNA 2: TGGTGGCTACGACGGGATT
B24: GGUCCAG (DNA:RNA)
RNA: GGGAGACCGGAAUUCAGAUUGUCCGGUCCAGUUAAAUCCCGUCGUAGCCACCA
DNA 1: CAATCTGAATTCCGGTCTCCC
DNA 2: TGGTGGCTACGACGGGATT
B25: GCCCCAG (DNA:RNA)
RNA: B24 RNA with G26C, U27C
DNA 1: CAATCTGAATTCCGGTCTCCC
DNA 2: TGGTGGCTACGACGGGATT
B26: CAUGAAU (DNA:RNA)
RNA: B3 RNA with U26A, G27U, U29A, G30A, A31U
DNA 1: CAATCTGAATTCCGGTCTCCC
DNA 2: TGGTGGCTACGACGGGATT
B27: AAUACGG (DNA:RNA)
RNA: B24 RNA with G25A, G26A, C28A, A30G
DNA 1: CAATCTGAATTCCGGTCTCCC
DNA 2: TGGTGGCTACGACGGGATT
B28: CUGUACC (DNA:RNA)
RNA: B3 RNA with G28U, U29A, G30C, A31C
DNA 1: CAATCTGAATTCCGGTCTCCC
DNA 2: TGGTGGCTACGACGGGATT
B29: AGCUGAC (DNA:RNA)
RNA: B1 RNA with U25A, A26G, C30A
DNA 1: CAATCTGAATTCCGGTCTCCC
DNA 2: TGGTGGCTACGACGGGATT
B30: CCAUGUA (DNA:RNA)
RNA: B3 RNA with U26C, G27A, G28U, U29G, G30U
DNA 1: CAATCTGAATTCCGGTCTCCC
DNA 2: TGGTGGCTACGACGGGATT
B31: AUGGAGA (DNA:RNA)
RNA: B3 RNA with C25A, U29A
DNA 1: CAATCTGAATTCCGGTCTCCC
DNA 2: TGGTGGCTACGACGGGATT
B32: ACCAUGU (DNA:RNA)
RNA: B3 RNA with C25A, U26C, G27C, G28A, A31U
DNA 1: CAATCTGAATTCCGGTCTCCC
DNA 2: TGGTGGCTACGACGGGATT
B33: AUGUCCG (DNA:RNA)
RNA: B3 RNA with C25A, G28U, U29C, G30C, A31G
DNA 1: CAATCTGAATTCCGGTCTCCC
DNA 2: TGGTGGCTACGACGGGATT
B34: AUGGAUC (DNA:RNA)
RNA: B3 RNA with C25A, U29A, G30U, A31C
DNA 1: CAATCTGAATTCCGGTCTCCC
DNA 2: TGGTGGCTACGACGGGATT
B35: GUCCAUG (DNA:RNA)
RNA: B24 RNA with G26U, U27C, C29A, A30U
DNA 1: CAATCTGAATTCCGGTCTCCC
DNA 2: TGGTGGCTACGACGGGATT
B36: AUGGAUG (DNA:RNA)
RNA: B3 RNA with C25A, U29A, G30U, A31G
DNA 1: CAATCTGAATTCCGGTCTCCC
DNA 2: TGGTGGCTACGACGGGATT
B37: AUGUUGU (DNA:RNA)
RNA: B3 RNA with C25A, G28U, A31U
DNA 1: CAATCTGAATTCCGGTCTCCC
DNA 2: TGGTGGCTACGACGGGATT
B38: AUGUGUA (DNA:RNA)
RNA: B3 RNA with C25A, G28U, U29G, G30U
DNA 1: CAATCTGAATTCCGGTCTCCC
DNA 2: TGGTGGCTACGACGGGATT
B39: AUGUUUG (DNA:RNA)
RNA: B3 RNA with C25A, G28U, G30U, A31G
DNA 1: CAATCTGAATTCCGGTCTCCC
DNA 2: TGGTGGCTACGACGGGATT
B40: AUGUAUA (DNA:RNA)
RNA: B3 RNA with C25A, G28U, U29A, G30U
DNA 1: CAATCTGAATTCCGGTCTCCC
DNA 2: TGGTGGCTACGACGGGATT
B41: AUGUUCG (DNA:RNA)
RNA: B3 RNA with C25A, G28U, G30C, A31G
DNA 1: CAATCTGAATTCCGGTCTCCC
DNA 2: TGGTGGCTACGACGGGATT

The assay concerns the target T1, RBFOX1 RRM RbFoxmut (Fox-RRM*) (Homo sapiens, UniProt Q9NWB1 109-208, R118D;E147R;N151S;E152T).
T1 sequence: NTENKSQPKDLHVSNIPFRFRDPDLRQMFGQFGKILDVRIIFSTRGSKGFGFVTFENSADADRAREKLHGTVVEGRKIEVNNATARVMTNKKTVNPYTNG
Put plainly: EMSA; HiTS-Eq, 1 nM pool, 10 min; buffer printed only for the single-RNA assays: 10 mM Tris pH 7.5, 150 mM NaCl, 3.4 mM EDTA, 0.001% NP-40, 30 C. The note with it: tags: His6 N-terminal (pET28a); label: 5' 32P. The procedure, abridged:
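These values rest on relative association constants, computed from read-count changes of each RNA species versus the control reaction and normalised to the cognate motif. Reads came from free RNA recovered by 8% native PAGE after purified RbFox RRM (wild type or mutant) at increasing concentrations was equilibrated for 10 min in 50 µL with 1 nM of a 5′-radiolabelled pool with 7 randomized nucleotides and DNA-annealed flanks.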
Background: A gel shift assay detects complexes by their altered migration in electrophoresis.
Turning to B1, the binding signal was 0.217 KA relative to UGCAUGU.

For the molecule B2, the binding signal is 0.0571 KA relative to UGCAUGU.

Regarding B3, the binding signal was 0.0924 KA relative to UGCAUGU.

Regarding B4, the binding signal was 0.168 KA relative to UGCAUGU.

Regarding B5, the binding signal is 0.121 KA relative to UGCAUGU.

As to B6, the binding signal was 0.0757 KA relative to UGCAUGU.

Turning to B7, the binding signal was 0.0727 KA relative to UGCAUGU.

B8: the binding signal was 0.0836 KA relative to UGCAUGU.

For the molecule B9, the binding signal was 0.0811 KA relative to UGCAUGU.

Regarding B10, the binding signal was 0.0929 KA relative to UGCAUGU.

Turning to B11, the binding signal is 0.118 KA relative to UGCAUGU.

Regarding B12, the binding signal was 0.0862 KA relative to UGCAUGU.

In the case of B13, the binding signal is 0.0573 KA relative to UGCAUGU.

In the case of B14, the binding signal is 0.0949 KA relative to UGCAUGU.

For the molecule B15, the binding signal is 0.431 KA relative to UGCAUGU.

Consider B16, for which the binding signal was 0.371 KA relative to UGCAUGU.

As for B17, the binding signal is 0.388 KA relative to UGCAUGU.

In the case of B18, the binding signal is 0.116 KA relative to UGCAUGU.

Turning to B19, the binding signal was 0.0893 KA relative to UGCAUGU.

For B20, the binding signal was 0.116 KA relative to UGCAUGU.

As for B21, the binding signal was 0.359 KA relative to UGCAUGU.

For the molecule B22, the binding signal is 0.112 KA relative to UGCAUGU.

Regarding B23, the binding signal was 0.0875 KA relative to UGCAUGU.

With B24, the binding signal is 0.0861 KA relative to UGCAUGU.

In the case of B25, the binding signal was 0.117 KA relative to UGCAUGU.

Consider B26, for which the binding signal was 0.114 KA relative to UGCAUGU.

Take B27: the binding signal was 0.0866 KA relative to UGCAUGU.

On to B28, for which the binding signal is 0.137 KA relative to UGCAUGU.

Consider B29, for which the binding signal was 0.109 KA relative to UGCAUGU.

As for B30, the binding signal is 0.2 KA relative to UGCAUGU.

With B31, the binding signal is 0.139 KA relative to UGCAUGU.

In the case of B32, the binding signal is 0.102 KA relative to UGCAUGU.

On to B33, for which the binding signal was 0.14 KA relative to UGCAUGU.

As for B34, the binding signal was 0.298 KA relative to UGCAUGU.

Consider B35, for which the binding signal is 0.151 KA relative to UGCAUGU.

As to B36, the binding signal is 0.64 KA relative to UGCAUGU.

For the molecule B37, the binding signal was 0.245 KA relative to UGCAUGU.

As for B38, the binding signal is 0.364 KA relative to UGCAUGU.

As for B39, the binding signal was 0.626 KA relative to UGCAUGU.

As for B40, the binding signal is 0.23 KA relative to UGCAUGU.

Turning to B41, the binding signal is 0.412 KA relative to UGCAUGU.

Source of the values: article PMC9911399, “Two distinct binding modes provide the RNA-binding protein RbFox with extraordinary sequence specificity”.
